# Assay results as given in PubChem BioAssay AID504339 (National Center for Advancing Translational Sciences (NCATS), 2011).
# The whole screen tested about 390,000 compounds, of which about 17,000 (4.4%) were called active. Another 8% or so got no clear call; they are omitted. Only a selection was taken, and actives are over-represented in it overall. Unmarked numbers belong to inactive results. Calls follow the shape of the dose curve; as a rule, active = well fitted inhibition curve with a large enough effect; inconclusive = small, poorly fitted or top-dose-only effect; inactive = no such curve, though single readings can be large or run the other way.
# Target: Lysine-specific demethylase 4A (Homo sapiens) (UniProt O75164)
# Sequence (O75164 whole entry, looked up, the tested form may be a part): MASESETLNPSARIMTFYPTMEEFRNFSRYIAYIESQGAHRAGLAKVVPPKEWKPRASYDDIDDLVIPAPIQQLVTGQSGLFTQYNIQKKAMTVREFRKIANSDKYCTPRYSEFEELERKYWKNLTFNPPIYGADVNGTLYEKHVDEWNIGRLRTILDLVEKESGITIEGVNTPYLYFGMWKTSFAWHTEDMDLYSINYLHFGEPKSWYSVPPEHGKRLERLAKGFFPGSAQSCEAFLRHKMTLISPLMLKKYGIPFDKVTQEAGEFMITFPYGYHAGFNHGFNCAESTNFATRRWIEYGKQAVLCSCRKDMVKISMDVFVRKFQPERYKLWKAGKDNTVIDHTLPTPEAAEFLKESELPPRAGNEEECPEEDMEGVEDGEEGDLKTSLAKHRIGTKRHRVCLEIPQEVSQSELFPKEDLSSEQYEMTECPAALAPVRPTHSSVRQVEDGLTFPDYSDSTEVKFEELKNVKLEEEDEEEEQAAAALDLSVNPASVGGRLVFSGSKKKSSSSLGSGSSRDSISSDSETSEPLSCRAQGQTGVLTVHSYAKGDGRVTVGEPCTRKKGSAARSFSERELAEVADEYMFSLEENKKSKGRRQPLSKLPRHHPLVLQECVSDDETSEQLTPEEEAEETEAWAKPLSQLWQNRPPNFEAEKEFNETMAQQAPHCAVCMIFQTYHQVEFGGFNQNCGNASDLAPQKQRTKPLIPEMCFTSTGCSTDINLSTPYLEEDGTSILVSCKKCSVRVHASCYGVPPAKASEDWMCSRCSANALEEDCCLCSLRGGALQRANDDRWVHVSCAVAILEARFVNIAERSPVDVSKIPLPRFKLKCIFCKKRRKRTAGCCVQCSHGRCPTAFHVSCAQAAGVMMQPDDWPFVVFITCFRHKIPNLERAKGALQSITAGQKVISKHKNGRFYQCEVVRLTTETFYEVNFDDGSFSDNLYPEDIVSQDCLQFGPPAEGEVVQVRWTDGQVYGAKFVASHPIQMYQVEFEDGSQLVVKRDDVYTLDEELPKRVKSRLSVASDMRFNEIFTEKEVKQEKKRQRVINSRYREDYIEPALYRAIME
# Assay: qHTS Assay for Inhibitors of JMJD2A-Tudor Domain; also: nearly all actives have a fitted effect of over 50% in size
# Conditions: AlphaScreen JMJD2A-Tudor / H3K4me3 peptide binding; series mostly up to 114 µM; activity change, negative = inhibition: at the top concentration
# % is scaled to controls: 0 for no effect and ±100 for the full control effect; potency is read from the fitted curve at half-maximal effect.
Structure (SMILES),"activity change, negative = inhibition [%]",Potency
CCOC(=O)c1nnn2c3ccccc3c(=O)n(C)c12,-7.58,
Cc1cccc(CC(=O)Nc2cccc(-c3cn4cccnc4n3)c2)c1,-21.6,
Cc1cccc(NC(=S)NCCc2ccc(Cl)cc2)c1C,-20.7,
Cc1ccccc1OCc1nc2c3cnn(-c4ccccc4F)c3ncn2n1,1.74,
Cc1ccc(S(=O)(=O)N2CCN(C)CC2)cc1,-7.48,
Cc1ccc(-c2cn3cc(C)ccc3n2)cc1,1.5,
Cc1cccc(CSc2nc3ccncc3n2Cc2ccc(C(=O)O)cc2)c1,-4,
CCOC(=O)c1c(N)n(-c2cccc(C)c2C)c2nc3ccccc3nc12,-12.1,
CCOc1ccc(C(=O)c2cn(Cc3ccccc3OC)c3ccc(F)cc3c2=O)cc1,-10.4,
Cc1ccc(N=C2NC(=O)/C(=C/C=C/c3ccco3)S2)cc1C,,39.8 µM (active)
O=C(O)c1cccnc1Sc1ncnc2sc3c(c12)CCC3,,31.6 µM (active)
NNc1nc2c(Cl)cccc2s1,,63.1 µM (active)
CCCCCn1c(CCCNC(=O)c2ccccc2OC)nc2ccccc21,-15.7,
COCCCNC(=S)NC(=O)c1ccc([N+](=O)[O-])cc1,-20,
CCN(CC)S(=O)(=O)c1cccc(NC(=O)c2ccc(S(=O)(=O)N3CCCC3)cc2)c1,-24.2,
CC1C(C)N(C(=O)CCl)c2ccccc2N1C(=O)CCl (centres undefined),,28.2 µM (active)
CCN(CC)C(=O)CSc1nc2cc3c(cc2c(=O)n1CCCC(=O)NCc1ccc2c(c1)OCO2)OCO3,-12.7,
COc1cccc(C(=O)NC(=O)Nc2ccc(-c3cc(C(F)(F)F)nn3-c3ccccc3)cc2)c1,-9.7,
OCCNCc1cccc(OCc2ccccc2Cl)c1,1.38,
Cc1cc(NC(=O)COc2ccccc2C#N)no1,-12.1,
Cc1cc(C)c(NC(=O)CN2CCCCCC2)c(C)c1,-11.4,
CCOc1ccccc1CNC(=O)c1ccc(-n2c(C)cc3c2CCC(C)C3)cc1 (centres undefined),-22.4,
COc1ccccc1Nc1nc(N)nc(CN(C)C2CCCCC2)n1,,15.8 µM (active)
CCc1ccc(N(CC)c2ncnc3nc[nH]c23)cc1,-11.3,
Cc1nn(CC(=O)N2CCN(c3cccc(C(F)(F)F)c3)CC2)c(=O)c2cc3sccc3n12,-5.45,

Structure (SMILES),"activity change, negative = inhibition [%]",Potency
Cc1cc(C)c(NC(=O)CN2C(=O)c3cccnc3Oc3ccc(Cl)cc32)c(C)c1,-7.26,
CCC(=O)N1CCc2cc(S(=O)(=O)NCCC(=O)Nc3cccc(C)c3C)ccc21,-12,
Cc1ccc2c(c1)C1CN(C)CCC1N2S(=O)(=O)c1cccc(F)c1 (centres undefined),-12.8,
Cc1ccc(S(=O)(=O)NCc2nc3nc(C)cc(C)n3n2)cc1,-10.4,
Cc1cc2n(n1)C(c1cc(C(C)(C)C)c(O)cc1O)Nc1ccccc1-2 (centres undefined),-26.5,
CCc1ccc(C2CC(=O)c3c([nH]c(C(=O)OCc4ccc(C)cc4)c3C)C2)cc1 (centres undefined),-5.14,
S=c1[nH]nc(-c2ccco2)n1/N=C/c1ccccc1,,3.55 µM (active)
COc1ccc(-c2cc(=O)oc3cc(OCC(=O)N[C@@H](Cc4c[nH]c5ccccc45)C(=O)O)ccc23)cc1,-31.3,
O=C(CN1CCC(O)(c2ccccc2)CC1)Nc1ccc2c(c1)OCCO2,-14.5,
O=C(Nc1cccc(Cl)c1)c1csnn1,-22.8,
Cc1cccc(Cc2c(C)nc3nc(SCc4ccccc4Cl)nn3c2C)c1,13.3,
CCOC(=O)c1cccc(NC(=O)Cn2cnc3nc4c(cc3c2=O)CCCC4)c1,-1.92,
COC(=O)c1ccc(NC(=O)CCc2c(C)nc3c(c(C)nn3-c3ccc(C)cc3)c2C)cc1,-3.02,
CC(=O)c1ccc(NC(=O)c2nc3nc(C)cc(C(F)F)n3n2)cc1,-8.93,
CC(C)c1ccc(OCC(=O)N(Cc2ccc(N(C)C)cc2)C2CCS(=O)(=O)C2)cc1 (centres undefined),,44.7 µM (active)
COc1ccccc1-n1c(-c2ccc(C)cc2)cn2c3c(=O)n(C)c(=O)n(C)c3nc12,-27.4,
Cc1cc2c(cc3c(SCc4nc(-c5ccccc5)oc4C)nnc(C)n32)o1,-10.6,
O=C(Nc1nnc(-c2ccccc2)o1)c1cccc(S(=O)(=O)N2CCOCC2)c1,-5.56,
CCOc1ccc(/C(O)=C2/C(=O)C(=O)N(Cc3cccnc3)C2c2ccc(N(C)C)cc2)c(C)c1 (centres undefined),,56.2 µM (active)
Cc1cc(OCC(=O)Nc2ncn[nH]2)c(C)c(C)c1Br,-7.56,
CCCS(=O)(=O)N1CCC(n2c(C(F)(F)F)nc3cccnc32)CC1,-16.9,
O=C(NCCCN1CCOCC1)c1ccc2c(c1)N(Cc1cccc(F)c1)C(=O)c1ccccc1S2,0.389,
O=S(=O)(c1ccc2nc(N3CCN(c4cccc(Cl)c4)CC3)ccc2c1)N1CCCCC1,9.42,
COc1ccc(OC)c(NC(=O)Cn2c(=O)n(Cc3ccccc3)c(=O)c3ccccc32)c1,-19.8,
CCOC(=O)c1ccc(NC(=O)CCn2cnnn2)cc1,2.61,

Structure (SMILES),"activity change, negative = inhibition [%]",Potency
COc1ccc(-c2noc(CSc3nc4ccc(C)cc4[nH]3)n2)cc1,-16,
O=C(NCc1ccccc1)c1ccc2c(c1)nc1n2CCCCC1,-9.09,
Cc1ccc(S(=O)(=O)n2nc(-c3ccc(Cl)cc3)nc2NCc2ccccc2)cc1,3.09,
CCCC(=O)Nc1ccc(NC(=O)c2sc3ccccc3c2Cl)cc1,-8.17,
Cc1nn2c(=O)cc(COC(=O)c3cccc(NC(=O)COc4ccccc4Cl)c3)nc2s1,-21.9,
O=C(O)c1cccc2c1C(=O)N(C1CCCCC1)C2,-27.1,
Cc1cc(C)cc(-n2ccnc2SCC(=O)Nc2nc3ccccc3s2)c1,-9.68,
CCc1cccc(NC(=O)CSc2nccn2C)c1,-5.6,
CCOC(=O)c1ccc(NC(=O)C2CC(=O)Nc3nc4ccccc4n32)cc1 (centres undefined),-10.3,
Cc1ccc(O)c(NC(=O)CCS(=O)(=O)c2nc(-c3ccc4c(c3)OCO4)cc(C(F)(F)F)n2)c1,-25.6,
COc1ccc(C)cc1Nc1nc(C)nc2c1oc1ccccc12,,17.8 µM (active)
Cc1ccc(C(=O)N/C(=C/c2cccs2)C(=O)NCC2CCCO2)cc1 (centres undefined),-4.23,
COc1ccccc1C(=O)Nc1c(C(=O)Nc2ccc(C)cc2)oc2ccccc12,-11.9,
COc1cccc(CNC(=O)Cn2c(=O)c3cccn3c3ccc(F)cc32)c1OC,-5.59,
Cc1ccc(NC(=O)c2cccnc2C(=O)Nc2ccc(C)cc2)cc1,-17.7,
Cn1c(COc2ccccc2C(C)(C)C)nc2ccccc21,21.5,
COCCCNCC(=O)Nc1sc(C)c(C)c1C(=O)OC,,28.2 µM (active)
CN(Cc1ccccc1)C(=O)CCS(=O)(=O)c1cc(Br)cc2c1N(C(=O)C1CC1)CC2,-17.8,
CN(Cc1ccccc1)C(=O)c1cn(C)c2ccc(S(=O)(=O)N3CCCCC3)cc2c1=O,-15,
COc1ccc(OC)c(CNC(=O)c2c3c(nc4ccccc24)C(=O)N(C2CCCCC2)C3)c1,-18,
CCOC(=O)Cc1csc(NC(=O)CSc2nc(C)cc(=O)[nH]2)n1,,20 µM (active)
CC(C)CC(=O)N1CCN(Cc2cccc(Cl)c2)CC1,,44.7 µM (active)
CCCn1c2ccccc2c2cnn(CC(=O)NCCCOC(C)C)c(=O)c21,-8.91,
COc1ccc(OC)c(NC(=O)CSc2nc3ccccc3nc2N2CCCCC2)c1,-8.59,
CCOc1ccccc1OCCCNCc1ccccc1,,5.01 µM (active)

Structure (SMILES),"activity change, negative = inhibition [%]",Potency
CCOc1ccccc1/C=N/Nc1nc2ccccc2o1,,17.8 µM (active)
COc1ccc(-c2nn3c(-c4ccc(OC)cc4)nnc3c3ccccc23)cc1,5.15,
O=C(Nc1ccc(N2CCOCC2)cc1)c1ccc2c(c1)OCO2,,20 µM (active)
O=C(NCCCn1ccnc1)C(=O)NCC1OCCN1S(=O)(=O)c1cc(F)ccc1F (centres undefined),,39.8 µM (active)
O=C(NCCCO)C(=O)Nc1c2c(nn1-c1ccc(F)cc1)CSC2,-13.3,
CCOC(=O)CN1C(C(=O)c2ccccc2)=C(OC(=O)C(C)(C)C)c2ccccc2S1(=O)=O,-18.2,
CC(C)(C)C1C/C(=C/c2ccco2)C(=O)/C(=C/c2ccco2)C1 (centres undefined),,31.6 µM (active)
Brc1ccc(/C=N/N2CCN(C3c4ccccc4-c4ccccc43)CC2)s1,-16.7,
O=C(CN1CCOCC1)Nc1ccccc1,-10.5,
CCOC(=O)Cc1ccc(NC(=O)Nc2c[nH]c(=O)[nH]c2=O)cc1,-8.28,
CN(C(=O)c1ccc2c(c1)N(Cc1cccc(Cl)c1)C(=O)c1ccccc1S2=O)C1CCCCC1 (centres undefined),-29.2,
Cc1n[nH]c(=O)n1-c1ccc(Oc2ccccc2)cc1,-11,
CCc1ccc(CNC(=O)c2ccc(CS(=O)c3ccc(Br)cc3)o2)cc1 (centres undefined),-2.68,
COc1ccc(/C=C2/C(=O)N(c3ccccc3)N=C2C)c(OC)c1,,15.8 µM (active)
COc1ccc(N2CCN(S(=O)(=O)c3ccc(-c4coc(C)n4)cc3)CC2)cc1,-31.9,
Cn1c(CC2Sc3ccccc3NC2=O)nnc1SCC(=O)c1ccc(Cl)cc1 (centres undefined),,25.1 µM (active)
Cc1cc(C(=O)COC(=O)C2CC2)c(C)n1-c1ccc(F)cc1,-25.6,
CSc1ncc(C(=O)NCc2ccccc2Cl)c(C(F)(F)F)n1,-0.99,
COc1ccccc1N1CCN(C2C(=O)c3ccccc3N2C(C)=O)CC1 (centres undefined),-22.4,
CCN(c1ccccc1)S(=O)(=O)c1cc(C(=O)NCc2ccccn2)ccc1C,-17.2,
O=C1c2ccccc2C(=O)N1CCCc1nc(-c2ccccc2)no1,11.5,
O=C(Nc1nnc(-c2ccco2)o1)c1ccc(S(=O)(=O)N2CCOCC2)cc1,,79.4 µM (active)
Cc1cc(C)c(C2C3=C(Nc4c2c(C)nn4-c2ccccn2)c2ccccc2C3=O)c(C)c1 (centres undefined),,25.1 µM (active)
Cc1c(NC(=O)Cc2ccccc2)cccc1-c1nc2cccnc2s1,-22.5,
